Compounds without any hit were thinned out: in the full panel of roughly 83,000, 20% have a hit.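 Each cell line was grown in a 96-well plate and treated with one concentration of compound for 48 hours. Values below 10 were considered active.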 A number with no mark means an inactive call. Calls of active or inactive are those of the source.
Tested on: KM12 colon
Experiment: NCI-60 one-dose screen, 48 h (100 = growth as untreated, 0 = no growth, -100 = all killed)
Conditions: 10 µM unless noted

SMILES	growth
O=C1CCC(N2C(=O)c3cccc(NCCCCCC(=O)N4CCN(c5ccc6nc7c(nc6c5C(F)(F)F)C(=O)c5ncccc5C7=O)CC4)c3C2=O)C(=O)N1 (stereo unspecified)	-49.6% (active)
O=C(c1cc2cc(OCCCN3CCC3)ccc2[nH]1)N1C[C@@H](CCl)c2c1cc(OCc1ccccc1)c1ccccc21	-5.46% (active)
CC(C)C[C@H](NC(=O)CNC(=O)C[C@H]1O[C@@H]2OC3(C)CC[C@H]4[C@H](C)CC[C@@H]([C@H]1C)[C@@]24O3)B(O)O	-24.4% (active)

Tested on: MDA-MB-468 breast
Experiment: as above
Conditions: 10 µM unless noted

SMILES	growth
CC1=C(C(=O)Nc2ccccc2)C(c2cccc3ccccc23)n2c(nc3ccccc32)N1 (stereo unspecified)	49.9%
COc1ccc2nc(NC(=O)c3ccc(N(C)C)cc3)sc2c1	41.1%
C[C@H]1[C@@H](CC(=O)N[C@@H](Cc2coc3ccccc23)B(O)O)O[C@@H]2OC3(C)CC[C@H]4[C@H](C)CC[C@@H]1[C@@]24O3	-49.6% (active)
Fc1ccc(N2CC(Cn3c(C(F)(F)F)cc4c(Cl)ncnc43)C2)c(F)c1	-50.5% (active)
Cn1cc(-c2cc(N)n3nc(-c4c[nH]c5ccc(F)cc45)cc3n2)c2cc(Br)cnc21	20.7%
O=C1Nc2ccc(F)cc2/C1=C/C(=O)c1cc2ccccc2oc1=O	22.3%
O=C(CSc1nc2ccccc2c(=O)[nH]1)NNC(=O)c1ccccc1Cl	137%
CCCCNc1ccc2c3c(cccc13)C(=O)N(NCC(O)COc1ccc3c(C)cc(=O)oc3c1)C2=O (stereo unspecified)	68.8%
COc1cc(CNC(=O)C[C@H](C)CCC=C(C)C)ccc1OCc1cn(-c2ccccc2Cl)nn1	28.5%
Cc1cccc(-c2ccccc2Oc2ccc3nnc(Cl)n3n2)c1	98.3%
CCOc1ccccc1[C@H]1C(C(=O)c2ccc(Cl)cc2)C2(N[C@@H]1c1ccccc1)C(=O)Nc1ccccc12 (stereo partly specified)	-31.1% (active)
CCc1ccccc1-c1nc(CN[C@@H]2C[C@@H]3C[C@H]([C@H]2C)C3(C)C)c(C)o1	-83.4% (active)
COc1cc(C=O)ccc1OC(=O)c1cc(-c2ccc(C)cc2)n(-c2ccc(S(C)(=O)=O)cc2)n1	124%
COC(=O)c1ccc(-c2c(-c3ccccc3)c(F)c3oc(C(=O)OC)c(N)c3c2-c2ccccc2)cc1	84%
C#CCN(C)CCCOc1ccc(N(C)C(=O)c2cc(C(C)C)c(O)cc2O)cc1Cl	-30.8% (active)
COc1c2c(c(Br)c3c1C(CCc1ccccc1)N(C)CC3)OCO2 (stereo unspecified)	41.8%
CN(C(=O)CN1C(=O)/C(=C/c2ccco2)SC1=S)C1CCS(=O)(=O)C1 (stereo unspecified)	72%
COc1ccc(-c2nnc3c(/C=C/c4ccc(Br)cc4)nc4ccccc4n23)cc1	32.7%
CN(C)c1nc(NCCNS(=O)(=O)c2ccc(C3=Nc4c(N)nc(N)nc4NC(c4ccc(Cl)cc4)C3)cc2)nc(N2CCOCC2)n1 (stereo unspecified)	6.95% (active)

SMILES	growth
CC1=C(C(=O)OCc2ccccc2)C(c2cccc3ccccc23)n2c(nc3ccccc32)N1 (stereo unspecified)	-42.5% (active)
NNc1ncnc2sc3c(c12)CCN(Cc1ccccc1)C3	13.2%
c1n[nH]cc1-c1nc2ccc3[nH]ncc3c2c2c1CC1(CC2)COC1	-24.5% (active)
CC[C@]12C=CCN3CC[C@]4(C(=C(C(=O)OC)C1)Nc1cc(OC)c([C@@H]5[C@H]6O[C@H]6[C@@]6(CC)CC(C(=O)OC)=C7Nc8cc(OC)ccc8[C@@]78CCN5[C@@H]68)cc14)[C@@H]32	28.9%
COc1sc(/C=N/NC(=O)c2[nH]c3ccc(Br)cc3c2-c2ccccc2)cc1Br	-14.5% (active)
Cc1nc(Nc2ccccn2)sc1C1=NNC(c2ccccc2F)C1 (stereo unspecified)	-13.7% (active)
CN1CCN(c2ccc3c4c(cccc24)C(=O)N(c2cccc(-c4nn(-c5ccccc5)cc4-c4nc5ccccc5s4)c2)C3=O)CC1	94.1%
Cc1ccc2c(c1)nc(-c1ccccc1)n2CC(=O)N=Nc1c(O)[nH]c2ccc(Cl)cc12	-70.2% (active)
O=C(N/N=C/c1ccc(Br)o1)c1[nH]c2ccc(Br)cc2c1-c1ccccc1	5.25% (active)
COc1cc(/C=C/C(=O)c2ccc(S(=O)(=O)NCCNc3nc(N(C)C)nc(N4CCOCC4)n3)cc2)cc(OC)c1OC	-100% (active)
COc1cc(/C=C/C(=O)c2cnn(-c3cc(=O)[nH]c4ccccc34)c2C)cc(OC)c1OC	-35.3% (active)
Cc1ccccc1Nc1nnc(-c2c[nH]c3ccccc23)o1	-35.5% (active)
O=CNc1ccc(-n2cnc3cc(-c4ccc(O)cc4)ccc32)cc1	86.1%
C#CCN(C)CCCOc1ccc(N(CC)C(=O)c2cc(C(C)C)c(O)cc2O)cc1Cl	-46.8% (active)
CCOC(=O)/C(F)=C/C1CC1CCc1ccc(OCC)cc1 (stereo unspecified)	71.6%
O=C(CSc1nc2c(c(=O)[nH]1)CCCC2)Nc1ccccc1C(=O)O	100%
O=C1CCC(N2C(=O)c3cccc(NCCCCCC(=O)N4CCN(c5ccc6nc7c(nc6c5C(F)(F)F)C(=O)c5ncccc5C7=O)CC4)c3C2=O)C(=O)N1 (stereo unspecified)	-49.9% (active)
O=C(c1cc2cc(OCCCN3CCC3)ccc2[nH]1)N1C[C@@H](CCl)c2c1cc(OCc1ccccc1)c1ccccc21	-76.3% (active)
CC(C)C[C@H](NC(=O)CNC(=O)C[C@H]1O[C@@H]2OC3(C)CC[C@H]4[C@H](C)CC[C@@H]([C@H]1C)[C@@]24O3)B(O)O	-58.4% (active)

From PubChem BioAssay (NCI)
